Results filed as inconclusive are left out. Activity calls are given as the source filed them. The call rests on the fitted dose curve; in most records, active means well fitted inhibition curve with a large enough effect; inconclusive means small, poorly fitted or top-dose-only effect; inactive means no such curve, though single readings can be large or run the other way.
Assay: Primary qHTS for inhibitors of La Crosse Virus (LACV) - induced cell death in SH-SY5Y cells (AID 1508616);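 further: top concentration of the series differs between compounds; 0% = infected DMSO wells and 100% = uninfected DMSO wells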
Details: SH-SY5Y LACV cytopathicity rescue, ATP luminescence, 6 d; series mostly up to 4.29 µM; activity change: at the top concentration
Text: Assay Provider: Karin Peterson Ph.D.
National Institute of Allergy and Infection Diseases, National Institute of Health
La Crosse Virus (LACV) is a California serogroup mosquito-borne arbovirus, family Peribunyaviridae, which is an endemic pathogen in North America and can induce a rare, life-threatening neurological disease in children. LACV was first isolated in the early 1960s, from a summer "rural encephalitis" case in La Crosse, Wisconsin, USA. Since then, LACV encephalitis cases have been found in more than twenty states, with most cases in the Mississippi and Ohio River basins. The life cycle of LACV is maintained between the vector, the eastern tree-hole mosquito Aedes triseriatus, and vertebrate hosts including eastern gray squirrels (Sciurus carolinensis) and chipmunks (Tamiasstriatus grinseus). […] Most LACV infections in humans are asymptomatic or induce mild clinical symptoms of fever, headache, lethargy and vomiting. However, in some cases LACV can cause severe neuroinvasive disease, including encephalitis, meningitis, and meningoencephalitis, requiring hospitalization. To date, there is neither a licensed vaccine nor a Food and Drug Administration (FDA) approved antiviral therapy available to prevent or treat LACV encephalitis. The primary treatment for viral encephalitis is palliative care due to the lack of therapeutics. In the current study, we conducted a screen of 4,096 FDA approved and bioactive small molecules against LACV, by screening for rescue of LACV-induced cell death in SH-SY5Y cells.
LACV-induced cytopathicity assay
SEQUENCE No. (1,2, 3, etc.); […] (e.g., Cells, Incubation, Reagent, etc.); VALUE and DESCRIPTION.
1. Reagent; 2 uL; Cell solution.
3. Compounds; 23nL; Compound library
4. Reagent; 12 uL; LACV virus
6. Reagent; 24 uL; ATPLite (PerkinElmer)
7. Time; 5 min; Room temperature
8. Detection; Luminescence; View
NOTES (numbers refer to sequence above)
1. Seed 6000 SH-SY5Y cells (ATCC CRL-2266) in 2 microL/well media (DMEM/F12 10% FBS, 1x L-Glutamine, 1x Pyruvate, 1x NEAA, 1x Pen/Strep) in 384-well assay plates (tissue culture treated, white, solid bottom).
2. Incubate at 37 degrees C with 5% CO2 for 24 hr.
3. Dispense 23 nL/well compounds in DMSO via pin transfer.
4. Dispense 12 microL/well of LACV (LACV/human/1978) in media at 0.01 MOI.
5. Incubate at for 6 days at 37C 5% CO2
6. Dispense 24 microL/well of ATPLite 1step Luminescence assay system (PerkinElmer).
7. Incubate for 5 min at room temperature.
8. Read luminescence signal (Viewlux plate reader, PerkinElmer). Data was normalized with DMSO control wells containing LACV as 0%, and DMSO control wells without virus as 100%.

| SMILES | activity change | outcome |
| --- | --- | --- |
| CCn1cc(C(=O)O)c(=O)c2cnc(N3CCNCC3)nc21 | -0.557% (inactive) | – |
| CCCCCCCCCCCCCCCC(=O)NCCO | – | inactive |
| CC(=O)Oc1c(C)c(C)c2c(c1C)CC[C@@](C)(CCC[C@H](C)CCC[C@H](C)CCCC(C)C)O2 | 6.94% (inactive) | – |
| CCC(=O)Nc1ccc(O)cc1 | -0.69% (inactive) | – |
| CCCOC(=O)c1ccccc1 | 19.2% (inactive) | – |
| CN1CCN(C2Cc3ccccc3Sc3ccc(Cl)cc32)CC1 (stereo not given) | – | inactive |
| CCOC(=O)[C@H](CCc1ccccc1)N[C@@H](C)C(=O)N1C(=O)N(C)C[C@H]1C(=O)O | 14.9% (inactive) | – |
| CCN(CC)C(C)CN1c2ccccc2Sc2ccccc21 (stereo not given) | – | inactive |
| CCN(CC)CCNC(=O)c1c(C)[nH]c(/C=C2\C(=O)Nc3ccc(F)cc32)c1C | -12% (inactive) | – |
| O=C1N=C(O)CN1/N=C/c1ccc(-c2ccc([N+](=O)[O-])cc2)o1 | – | inactive |
| CC1(C)OC(=O)NC1=O | 5.11% (inactive) | – |
| O=C(O)c1ccccc1O | -8.97% (inactive) | – |
| O=C(O)c1ccccn1 | -2.71% (inactive) | – |
| NC1CCN(c2cccc(Cl)n2)CC1 | -3.81% [at 9.63 µM] (inactive) | – |
| CC(=O)c1ccc2c(c1)N(CCCN(C)C)c1ccccc1S2 | -1.15% (inactive) | – |
| Oc1cn2c(n1)Nc1ccc(Cl)c(Cl)c1C2 | -7.43% [at 1.78 µM] (inactive) | – |
| OCc1cc(C(O)CNCCCCCCOCCCCc2ccccc2)ccc1O (stereo not given) | – | inactive |
| O=C1OC(OC(=O)c2cccnc2Nc2cccc(C(F)(F)F)c2)c2ccccc21 (stereo not given) | -0.403% (inactive) | – |
| CCCc1c(OCCCCc2nn[nH]n2)ccc(C(C)=O)c1O | -13.6% (inactive) | – |
| CC(C)(C)C(=O)C(Oc1ccc(Cl)cc1)n1ccnc1 (stereo not given) | -4.84% (inactive) | – |

| SMILES | activity change | outcome |
| --- | --- | --- |
| Nc1ccc(S(=O)(=O)Nc2ccccc2)cc1 | -4.1% (inactive) | – |
| Cc1cc(O)cc2c1O[C@](C)(CCC[C@H](C)CCC[C@H](C)CCCC(C)C)CC2 | 0.329% (inactive) | – |
| c1ccc(CN(CC2=NCCN2)c2ccccc2)cc1 | 21.1% (inactive) | – |
| CN(C)CCCO[C@@H]1[C@H]2OC(C)(C)O[C@H]2O[C@@H]1C(O)CO (stereo not given in full) | 18.1% (inactive) | – |
| CC1=C(CC(=O)O)c2cc(F)ccc2/C1=C\c1ccc(S(C)=O)cc1 (stereo not given) | – | inactive |
| CCCCN1CCCC[C@H]1C(=O)Nc1c(C)cccc1C | -4.17% (inactive) | – |
| CN1CCCCC1CCN1c2ccccc2Sc2ccc(S(C)=O)cc21 (stereo not given) | -23.4% (inactive) | – |
| O=C(Oc1ccccc1C(=O)O)c1ccccc1O | -5.31% (inactive) | – |
| CC1(C)S[C@@H]2[C@H](NC(=O)Cc3ccccc3)C(=O)N2[C@H]1C(=O)O (tested in a mixture with another compound) | 35.9% (inactive) | – |
| CC(O)COc1ccccc1 (stereo not given) | -11.2% (inactive) | – |
| NC(CSCC(=O)O)C(=O)O (stereo not given) | -16.3% (inactive) | – |
| O=C(O)CC(O)C(=O)O (stereo not given) | 1.1% (inactive) | – |
| CCN(CC)CCSC(=O)C(c1ccccc1)c1ccccc1 | -6.73% (inactive) | – |
| CN1CCC[C@@H]1Cc1c[nH]c2ccc(CCS(=O)(=O)c3ccccc3)cc12 | -1.55% (inactive) | – |
| Nc1cc(=O)[nH]c(N)n1 | – | inactive |
| O=c1cc[nH]c(=O)[nH]1 | -8.57% (inactive) | – |
| NS(=O)(=O)c1cc2c(cc1C(F)(F)F)NC(Cc1ccccc1)NS2(=O)=O (stereo not given) | 6.41% (inactive) | – |
| CCOc1nc2cccc(C(=O)O)c2n1Cc1ccc(-c2ccccc2-c2nn[nH]n2)cc1 | 26.2% (inactive) | – |
| CN(C)CC[C@@H](c1ccc(Cl)cc1)c1ccccn1 | – | inactive |
| Cc1c(Cl)cccc1Nc1ccccc1C(=O)O | 41.7% (inactive) | – |

— PubChem BioAssay (NCATS)
